Holding throughout (test): DAPPL (digital affinity profiling via proximity ligation, sequencing); 10 mM Tris-HCl pH 7.5, 50 mM NaCl, 1 mM DTT, 4% glycerol, room temperature, 30 min; GST-TFs on glutathione beads, 16-mer random dsDNA library, 0.1% formaldehyde crosslink after washing; high values mean tight binding
One experiment has as its target T1, FLI1 (Homo sapiens, UniProt Q01543 1-452).
T1 sequence: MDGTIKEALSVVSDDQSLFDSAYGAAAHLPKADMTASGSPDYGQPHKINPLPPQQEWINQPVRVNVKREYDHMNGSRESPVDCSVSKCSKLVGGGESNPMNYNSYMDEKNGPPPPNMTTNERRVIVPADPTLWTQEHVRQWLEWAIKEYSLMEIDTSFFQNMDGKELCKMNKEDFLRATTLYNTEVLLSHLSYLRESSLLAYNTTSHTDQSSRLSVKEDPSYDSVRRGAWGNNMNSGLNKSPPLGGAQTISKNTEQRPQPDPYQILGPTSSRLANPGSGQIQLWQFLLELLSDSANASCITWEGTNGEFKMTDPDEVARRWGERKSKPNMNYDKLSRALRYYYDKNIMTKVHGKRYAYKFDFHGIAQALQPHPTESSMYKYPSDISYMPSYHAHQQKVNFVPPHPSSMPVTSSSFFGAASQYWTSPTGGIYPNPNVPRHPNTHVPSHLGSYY
Particulars: protein: recombinant; tags: N-terminal GST; dsDNA, one strand shown. An outline of the steps:
(§1)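 Each value of binding signal is a hexamer's read frequency for a factor divided by the same hexamer's frequency in the tag-only sample. Barcoded, bead-captured GST fusions of human transcription factors made in yeast were pooled with that sample and incubated with 200 nmole of a random double-stranded 16-mer DNA library in Tris/NaCl/DTT/glycerol buffer at room temperature for 30 min. Washing, 0.1% formaldehyde crosslinking, proximity ligation, PCR and Illumina NextSeq500 sequencing followed.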

A further experiment concerns the target T2, ELK1 (Homo sapiens, UniProt P19419 1-428).
T2 sequence: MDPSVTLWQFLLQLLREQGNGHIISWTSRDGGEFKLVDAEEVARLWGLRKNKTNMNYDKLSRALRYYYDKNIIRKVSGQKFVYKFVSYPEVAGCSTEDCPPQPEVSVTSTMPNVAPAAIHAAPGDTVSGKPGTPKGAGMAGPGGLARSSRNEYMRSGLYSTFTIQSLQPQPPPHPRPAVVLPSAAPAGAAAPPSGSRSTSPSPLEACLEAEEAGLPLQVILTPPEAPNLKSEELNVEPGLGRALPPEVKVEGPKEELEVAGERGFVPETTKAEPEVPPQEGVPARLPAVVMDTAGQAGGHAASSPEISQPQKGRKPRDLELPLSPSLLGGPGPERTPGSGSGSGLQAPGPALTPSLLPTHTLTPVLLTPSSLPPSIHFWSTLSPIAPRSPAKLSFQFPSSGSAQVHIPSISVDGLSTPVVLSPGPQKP
Particulars: protein: recombinant; tags: N-terminal GST; dsDNA, one strand shown. The procedure, abridged:
as §1

A further experiment addresses T3, GABPA (Homo sapiens, UniProt Q06546 1-454).
T3 sequence: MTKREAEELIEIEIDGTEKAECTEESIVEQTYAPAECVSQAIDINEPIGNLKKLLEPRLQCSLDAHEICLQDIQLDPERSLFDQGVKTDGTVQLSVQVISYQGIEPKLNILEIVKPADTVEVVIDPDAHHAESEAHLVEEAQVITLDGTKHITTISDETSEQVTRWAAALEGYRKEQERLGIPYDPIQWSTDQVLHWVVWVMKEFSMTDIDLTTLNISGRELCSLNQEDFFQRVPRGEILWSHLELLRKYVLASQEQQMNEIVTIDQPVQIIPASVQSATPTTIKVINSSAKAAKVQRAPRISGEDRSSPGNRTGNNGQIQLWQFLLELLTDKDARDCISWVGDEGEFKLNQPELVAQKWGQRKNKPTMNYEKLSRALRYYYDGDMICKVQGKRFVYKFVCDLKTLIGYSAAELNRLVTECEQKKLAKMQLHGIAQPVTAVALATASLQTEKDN
The note with it: protein: recombinant; tags: N-terminal GST; dsDNA, one strand shown. An outline of the steps:
as §1

For the next experiment, the target named is T4, ERG (Homo sapiens, UniProt P11308 1-479).
T4 sequence: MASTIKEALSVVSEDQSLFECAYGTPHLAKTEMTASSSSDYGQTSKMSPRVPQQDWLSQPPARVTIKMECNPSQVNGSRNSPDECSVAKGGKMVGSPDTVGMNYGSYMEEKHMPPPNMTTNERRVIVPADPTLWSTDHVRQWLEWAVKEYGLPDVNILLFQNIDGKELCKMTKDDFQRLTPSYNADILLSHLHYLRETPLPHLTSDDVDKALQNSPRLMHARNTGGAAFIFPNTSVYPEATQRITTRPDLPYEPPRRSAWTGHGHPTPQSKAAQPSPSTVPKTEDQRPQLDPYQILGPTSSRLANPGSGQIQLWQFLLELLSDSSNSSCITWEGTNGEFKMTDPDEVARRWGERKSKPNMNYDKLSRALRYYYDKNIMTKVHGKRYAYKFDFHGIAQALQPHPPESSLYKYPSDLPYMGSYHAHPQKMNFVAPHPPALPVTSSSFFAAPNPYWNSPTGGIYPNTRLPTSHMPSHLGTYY
The note with it: protein: recombinant; tags: N-terminal GST; dsDNA, one strand shown. The procedure, abridged:
as §1

The target in another experiment is ELF1 (Homo sapiens, UniProt P32519 1-619). The note with it: protein: recombinant; tags: N-terminal GST; dsDNA, one strand shown. An outline of the steps:
as §1

The target in a further experiment is T5, EHF (Homo sapiens, UniProt Q9NZC4 1-300).
T5 sequence: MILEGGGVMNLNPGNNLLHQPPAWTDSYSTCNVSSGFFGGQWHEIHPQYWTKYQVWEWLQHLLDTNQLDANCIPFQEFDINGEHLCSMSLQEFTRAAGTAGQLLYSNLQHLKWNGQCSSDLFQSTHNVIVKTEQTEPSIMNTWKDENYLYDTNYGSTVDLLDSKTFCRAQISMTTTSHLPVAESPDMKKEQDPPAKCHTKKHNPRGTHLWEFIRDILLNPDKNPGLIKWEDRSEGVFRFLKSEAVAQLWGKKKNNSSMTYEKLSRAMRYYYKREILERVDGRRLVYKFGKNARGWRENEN
Particulars: protein: recombinant; tags: N-terminal GST; dsDNA, one strand shown. The procedure, abridged:
as §1

In another experiment the target is SPI1 (Homo sapiens, UniProt P17947 1-270). The note with it: protein: recombinant; tags: N-terminal GST; dsDNA, one strand shown. The procedure, abridged: as §1
In a further experiment the target is SPIB (Homo sapiens, UniProt Q01892 1-262). Particulars: protein: recombinant; tags: N-terminal GST; dsDNA, one strand shown. The procedure, abridged:
as §1

In a further experiment the target is T6, ELK3 (Homo sapiens, UniProt P41970 1-407).
T6 sequence: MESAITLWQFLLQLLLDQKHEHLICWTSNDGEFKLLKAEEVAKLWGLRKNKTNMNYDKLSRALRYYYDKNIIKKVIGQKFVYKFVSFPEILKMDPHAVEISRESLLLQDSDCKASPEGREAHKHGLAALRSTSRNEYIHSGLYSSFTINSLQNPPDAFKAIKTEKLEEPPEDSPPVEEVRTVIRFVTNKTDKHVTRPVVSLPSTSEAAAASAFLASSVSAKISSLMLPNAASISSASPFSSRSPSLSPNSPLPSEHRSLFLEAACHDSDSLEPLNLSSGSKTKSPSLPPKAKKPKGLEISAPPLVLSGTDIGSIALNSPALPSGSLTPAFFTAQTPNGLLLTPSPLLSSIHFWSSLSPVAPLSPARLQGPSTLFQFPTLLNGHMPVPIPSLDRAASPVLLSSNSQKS
Particulars: protein: recombinant; tags: N-terminal GST; dsDNA, one strand shown. An outline of the steps: as §1

A further experiment concerns the target T7, FEV (Homo sapiens, UniProt Q99581 1-238).
T7 sequence: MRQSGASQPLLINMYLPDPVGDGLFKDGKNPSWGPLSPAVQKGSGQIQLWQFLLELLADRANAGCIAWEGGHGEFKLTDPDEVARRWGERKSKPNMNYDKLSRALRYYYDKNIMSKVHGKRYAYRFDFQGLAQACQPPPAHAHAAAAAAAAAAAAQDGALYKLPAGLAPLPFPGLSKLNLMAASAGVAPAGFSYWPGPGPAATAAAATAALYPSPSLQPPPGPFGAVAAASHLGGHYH
Particulars: protein: recombinant; tags: N-terminal GST; dsDNA, one strand shown. The procedure, abridged: as §1

A further experiment has as its target ETV5 (Homo sapiens, UniProt P41161 1-510). Particulars: protein: recombinant; tags: N-terminal GST; dsDNA, one strand shown. The procedure, abridged:
as §1

The next experiment concerns the target HSF1 (Homo sapiens, UniProt Q00613 1-529). Particulars: protein: recombinant; tags: N-terminal GST; chain copies: 3; dsDNA, one strand shown. The procedure, abridged:
as §1

The target in another experiment is ELF4 (Homo sapiens, UniProt Q99607 1-663). The note with it: protein: recombinant; tags: N-terminal GST; dsDNA, one strand shown. An outline of the steps:
as §1

The next experiment has as its target T8, ELK4 (Homo sapiens, UniProt P28324-2 1-405).
T8 sequence: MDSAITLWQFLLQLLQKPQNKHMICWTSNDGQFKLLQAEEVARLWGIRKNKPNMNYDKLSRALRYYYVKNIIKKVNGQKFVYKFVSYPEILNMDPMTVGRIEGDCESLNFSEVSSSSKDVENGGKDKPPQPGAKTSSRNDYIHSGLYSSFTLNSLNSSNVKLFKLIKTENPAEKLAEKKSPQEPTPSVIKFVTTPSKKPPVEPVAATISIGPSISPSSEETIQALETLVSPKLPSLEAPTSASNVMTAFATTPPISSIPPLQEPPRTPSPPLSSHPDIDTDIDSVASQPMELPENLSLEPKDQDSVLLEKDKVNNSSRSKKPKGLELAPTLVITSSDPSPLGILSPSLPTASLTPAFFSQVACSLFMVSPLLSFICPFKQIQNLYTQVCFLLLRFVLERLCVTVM
Particulars: protein: recombinant; tags: N-terminal GST; dsDNA, one strand shown. The procedure, abridged: as §1

For another experiment, the target named is T9, ETV2 (Homo sapiens, UniProt O00321 1-342).
T9 sequence: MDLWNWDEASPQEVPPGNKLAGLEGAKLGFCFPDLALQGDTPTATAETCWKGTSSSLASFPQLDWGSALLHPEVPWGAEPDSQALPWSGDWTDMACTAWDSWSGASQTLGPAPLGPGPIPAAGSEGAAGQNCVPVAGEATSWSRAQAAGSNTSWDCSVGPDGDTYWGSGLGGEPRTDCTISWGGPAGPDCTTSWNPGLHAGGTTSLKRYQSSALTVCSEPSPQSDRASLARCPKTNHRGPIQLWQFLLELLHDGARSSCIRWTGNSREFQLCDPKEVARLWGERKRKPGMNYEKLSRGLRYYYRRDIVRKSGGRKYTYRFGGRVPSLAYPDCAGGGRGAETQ
Particulars: protein: recombinant; tags: N-terminal GST; dsDNA, one strand shown. An outline of the steps:
as §1

The target of another experiment is T10, ELF3 (Homo sapiens, UniProt P78545 1-371).
T10 sequence: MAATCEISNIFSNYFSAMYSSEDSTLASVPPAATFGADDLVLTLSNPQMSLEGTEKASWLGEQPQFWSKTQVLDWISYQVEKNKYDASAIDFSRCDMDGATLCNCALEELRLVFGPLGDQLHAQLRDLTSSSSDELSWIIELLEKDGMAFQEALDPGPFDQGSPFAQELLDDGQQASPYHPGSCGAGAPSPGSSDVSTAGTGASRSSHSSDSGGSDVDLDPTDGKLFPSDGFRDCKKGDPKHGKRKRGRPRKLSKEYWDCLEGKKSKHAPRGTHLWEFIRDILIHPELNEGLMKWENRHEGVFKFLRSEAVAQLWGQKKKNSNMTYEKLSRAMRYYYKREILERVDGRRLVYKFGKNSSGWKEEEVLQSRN
The note with it: protein: recombinant; tags: N-terminal GST; dsDNA, one strand shown. An outline of the steps: as §1

In another experiment the target is ETV1 (Homo sapiens, UniProt P50549 1-477). The note with it: protein: recombinant; tags: N-terminal GST; dsDNA, one strand shown. An outline of the steps: as §1
ETV1, sequence (P50549 whole entry): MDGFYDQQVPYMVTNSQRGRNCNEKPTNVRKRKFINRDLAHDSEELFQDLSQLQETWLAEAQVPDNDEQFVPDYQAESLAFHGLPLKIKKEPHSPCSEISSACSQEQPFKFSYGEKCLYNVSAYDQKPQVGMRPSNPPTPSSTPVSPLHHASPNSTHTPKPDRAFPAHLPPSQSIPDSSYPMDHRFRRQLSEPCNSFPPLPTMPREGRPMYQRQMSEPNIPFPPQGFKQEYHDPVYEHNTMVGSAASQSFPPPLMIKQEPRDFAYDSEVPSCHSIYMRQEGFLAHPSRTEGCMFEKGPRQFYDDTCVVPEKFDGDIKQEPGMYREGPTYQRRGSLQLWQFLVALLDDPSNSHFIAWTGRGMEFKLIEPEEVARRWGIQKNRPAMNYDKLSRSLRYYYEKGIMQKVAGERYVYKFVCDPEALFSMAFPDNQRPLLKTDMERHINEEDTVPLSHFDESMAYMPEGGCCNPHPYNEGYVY

HSF1, sequence (Q00613 whole entry): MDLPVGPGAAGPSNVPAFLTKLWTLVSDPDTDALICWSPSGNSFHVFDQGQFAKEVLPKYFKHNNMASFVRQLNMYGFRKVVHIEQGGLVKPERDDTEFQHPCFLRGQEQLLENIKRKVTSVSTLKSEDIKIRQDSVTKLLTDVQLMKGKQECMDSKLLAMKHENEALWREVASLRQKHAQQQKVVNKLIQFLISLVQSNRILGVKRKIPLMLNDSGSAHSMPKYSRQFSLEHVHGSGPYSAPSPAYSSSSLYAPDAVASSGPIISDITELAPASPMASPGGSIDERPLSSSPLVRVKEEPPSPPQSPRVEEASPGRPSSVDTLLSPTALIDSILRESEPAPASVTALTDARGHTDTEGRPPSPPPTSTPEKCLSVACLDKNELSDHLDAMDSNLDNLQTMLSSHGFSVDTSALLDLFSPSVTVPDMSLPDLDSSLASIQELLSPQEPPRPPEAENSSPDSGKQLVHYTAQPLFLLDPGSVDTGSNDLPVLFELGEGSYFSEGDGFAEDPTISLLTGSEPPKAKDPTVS
SPIB, sequence (Q01892 whole entry): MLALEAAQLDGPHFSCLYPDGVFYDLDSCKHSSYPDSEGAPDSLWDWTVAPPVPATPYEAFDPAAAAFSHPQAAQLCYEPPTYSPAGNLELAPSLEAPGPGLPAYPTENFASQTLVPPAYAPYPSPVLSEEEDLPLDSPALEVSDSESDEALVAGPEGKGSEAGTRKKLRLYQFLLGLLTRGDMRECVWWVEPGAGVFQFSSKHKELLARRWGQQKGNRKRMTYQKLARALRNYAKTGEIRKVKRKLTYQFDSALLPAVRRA
ELF4, sequence (Q99607 whole entry): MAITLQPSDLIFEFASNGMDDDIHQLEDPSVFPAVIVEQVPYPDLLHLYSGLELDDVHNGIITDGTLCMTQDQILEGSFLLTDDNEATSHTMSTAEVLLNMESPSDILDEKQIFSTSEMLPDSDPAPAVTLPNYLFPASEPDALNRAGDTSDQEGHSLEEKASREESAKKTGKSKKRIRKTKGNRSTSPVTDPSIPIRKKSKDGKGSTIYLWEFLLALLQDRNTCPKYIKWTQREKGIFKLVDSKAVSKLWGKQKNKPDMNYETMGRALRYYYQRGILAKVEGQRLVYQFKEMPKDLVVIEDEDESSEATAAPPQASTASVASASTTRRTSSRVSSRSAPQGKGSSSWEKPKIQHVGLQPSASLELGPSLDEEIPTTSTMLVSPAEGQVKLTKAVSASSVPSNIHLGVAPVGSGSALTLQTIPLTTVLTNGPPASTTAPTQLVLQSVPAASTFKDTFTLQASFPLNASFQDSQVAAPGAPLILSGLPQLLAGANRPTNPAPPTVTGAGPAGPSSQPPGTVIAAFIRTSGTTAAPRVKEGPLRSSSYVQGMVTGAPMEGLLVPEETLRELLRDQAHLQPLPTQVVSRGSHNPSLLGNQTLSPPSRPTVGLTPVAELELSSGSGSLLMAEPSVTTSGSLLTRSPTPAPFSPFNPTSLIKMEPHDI
ETV5, sequence (P41161 whole entry): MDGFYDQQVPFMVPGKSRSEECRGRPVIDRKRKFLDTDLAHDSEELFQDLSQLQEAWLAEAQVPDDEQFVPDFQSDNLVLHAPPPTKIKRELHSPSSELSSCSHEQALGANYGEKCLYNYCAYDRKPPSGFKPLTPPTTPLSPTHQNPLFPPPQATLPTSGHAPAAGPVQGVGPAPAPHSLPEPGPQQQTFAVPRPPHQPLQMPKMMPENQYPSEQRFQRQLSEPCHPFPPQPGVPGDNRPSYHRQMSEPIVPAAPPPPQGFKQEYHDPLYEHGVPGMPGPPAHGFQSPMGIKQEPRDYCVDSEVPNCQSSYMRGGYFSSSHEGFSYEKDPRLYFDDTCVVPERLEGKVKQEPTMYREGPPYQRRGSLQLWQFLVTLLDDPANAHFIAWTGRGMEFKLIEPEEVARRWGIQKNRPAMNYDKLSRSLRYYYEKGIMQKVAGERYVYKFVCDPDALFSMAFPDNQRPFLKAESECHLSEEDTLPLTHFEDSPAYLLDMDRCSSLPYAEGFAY
ELF1, sequence (P32519 whole entry): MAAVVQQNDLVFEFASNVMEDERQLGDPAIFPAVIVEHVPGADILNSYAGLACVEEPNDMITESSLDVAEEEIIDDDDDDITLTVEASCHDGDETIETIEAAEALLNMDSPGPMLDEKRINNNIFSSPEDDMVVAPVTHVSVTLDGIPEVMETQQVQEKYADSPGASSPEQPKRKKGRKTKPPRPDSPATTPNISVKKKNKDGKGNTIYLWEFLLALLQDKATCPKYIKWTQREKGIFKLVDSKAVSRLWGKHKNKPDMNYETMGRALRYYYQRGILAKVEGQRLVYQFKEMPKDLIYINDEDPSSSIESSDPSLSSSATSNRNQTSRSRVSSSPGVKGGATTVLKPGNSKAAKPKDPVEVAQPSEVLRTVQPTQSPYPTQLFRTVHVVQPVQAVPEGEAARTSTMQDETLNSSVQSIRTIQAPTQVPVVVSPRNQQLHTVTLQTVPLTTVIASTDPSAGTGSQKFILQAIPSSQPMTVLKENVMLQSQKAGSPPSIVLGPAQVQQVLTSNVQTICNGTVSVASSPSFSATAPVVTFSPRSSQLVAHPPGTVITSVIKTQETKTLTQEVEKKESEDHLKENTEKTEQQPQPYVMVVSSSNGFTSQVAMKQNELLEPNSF

Consider ACGCCC, for which the binding signal with FLI1 is 1.22 fold enrichment (6-mer frequency, TF over GST control); with ELK1 it was 1.21 fold enrichment (6-mer frequency, TF over GST control); with GABPA, 1.25 fold enrichment (6-mer frequency, TF over GST control); with ERG it was 1.11 fold enrichment (6-mer frequency, TF over GST control); in the experiment with ELF1, 1.21 fold enrichment (6-mer frequency, TF over GST control); with EHF, 1.18 fold enrichment (6-mer frequency, TF over GST control). In addition, the binding signal with SPI1 is 1.11 fold enrichment (6-mer frequency, TF over GST control); with SPIB, 1.14 fold enrichment (6-mer frequency, TF over GST control); in the experiment with ELK3 it was 1.11 fold enrichment (6-mer frequency, TF over GST control); in the experiment with FEV, 1.12 fold enrichment (6-mer frequency, TF over GST control); with ETV5, 1.16 fold enrichment (6-mer frequency, TF over GST control); with HSF1 it was 1 fold enrichment (6-mer frequency, TF over GST control). Also, the binding signal was 1.2 fold enrichment (6-mer frequency, TF over GST control) with ELF4; 1.18 fold enrichment (6-mer frequency, TF over GST control) with ELK4; 1.05 fold enrichment (6-mer frequency, TF over GST control) with ETV2; 1.06 fold enrichment (6-mer frequency, TF over GST control) with ELF3; 1.16 fold enrichment (6-mer frequency, TF over GST control) in the experiment with ETV1.

(Values after paper PMC7862700, “An all-to-all approach to the identification of sequence-specific readers for epigenetic DNA modifications on cytosine”.)
